# In all, about 110,000 compounds were measured (“z-score”: median about -0.1, highest 2% from about 2 on). Shown is part of a subset that was picked to be rich in the highest values. Active and inactive are the calls of the source.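 Rule for the calls: active = z-score in the third read window above 3 or below -3; inactive = the rest.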
# Biological target: Metabotropic glutamate receptor 8 (Rattus norvegicus) (UniProt P70579)
# Assay: rat mGluR8 modulators via GIRK flux, primary screen, cell-based, thallium flux, HTS (AID 488969)
# Details: HEK293 rat mGluR8, GIRK (G protein-gated inwardly rectifying potassium channel) thallium flux, FluoZin2; at 10 µM; stronger effect = higher value; submaximal glutamate (EC20) added with thallium
# Metabotropic glutamate receptor 8 (Rattus norvegicus), sequence (P70579 whole entry, looked up): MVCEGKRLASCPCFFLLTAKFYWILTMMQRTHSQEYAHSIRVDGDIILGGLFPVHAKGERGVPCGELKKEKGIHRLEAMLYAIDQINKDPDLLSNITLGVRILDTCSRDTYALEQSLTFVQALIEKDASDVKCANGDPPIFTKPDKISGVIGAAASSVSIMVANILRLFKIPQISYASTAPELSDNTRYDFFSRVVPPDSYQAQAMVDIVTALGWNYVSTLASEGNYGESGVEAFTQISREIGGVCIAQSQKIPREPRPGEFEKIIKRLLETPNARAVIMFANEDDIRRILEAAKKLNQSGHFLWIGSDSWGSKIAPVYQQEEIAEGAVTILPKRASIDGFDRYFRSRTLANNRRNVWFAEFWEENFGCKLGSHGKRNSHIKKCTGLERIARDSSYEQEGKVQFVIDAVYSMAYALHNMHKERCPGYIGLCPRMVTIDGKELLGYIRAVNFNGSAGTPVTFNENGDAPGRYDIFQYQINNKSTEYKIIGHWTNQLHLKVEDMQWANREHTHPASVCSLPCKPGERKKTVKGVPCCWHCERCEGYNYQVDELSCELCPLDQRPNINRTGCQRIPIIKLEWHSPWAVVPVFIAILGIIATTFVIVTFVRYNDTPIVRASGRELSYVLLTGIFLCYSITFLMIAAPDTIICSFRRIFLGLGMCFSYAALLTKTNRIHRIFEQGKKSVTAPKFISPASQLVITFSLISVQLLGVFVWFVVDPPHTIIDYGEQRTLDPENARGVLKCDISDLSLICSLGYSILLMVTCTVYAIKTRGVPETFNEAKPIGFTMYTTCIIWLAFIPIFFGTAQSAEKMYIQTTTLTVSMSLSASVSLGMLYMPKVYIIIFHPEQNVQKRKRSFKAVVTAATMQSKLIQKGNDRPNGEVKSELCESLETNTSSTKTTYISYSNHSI
row,Compound,z-score
1,O=S(=O)(Nc1nc(-c2sccc2Cl)cs1)c1cc(Cl)ccc1Cl,3.41 (active)
2,O=C(NCCCN1CCN(c2ccccc2)CC1)Nc1ccccc1C(F)(F)F,-0.506
3,C=CCn1c(-c2ccc(OC)cc2)csc1=Nc1c(C)n(C)n(-c2ccccc2)c1=O,-0.422
4,O=C1CN(C(=O)CSc2nc3ccccc3c(=O)n2Cc2ccc(F)cc2)c2ccccc2N1,3.79 (active)
5,CCCn1nnnc1NCc1ccc(N2CCCC2)cc1,-0.208
6,CCOC(=O)C1(C(=O)OCC)CC1c1ccccc1 (stereo not given),-0.0513
7,COc1ccc(C/C(C)=N/NC(=S)Nc2ccccc2)cc1,5.19 (active)
8,CCOC(=O)C1CCN(C(=O)C23CC4CC(CC(C4)C2)C3)CC1,0.212
9,O=C(Cc1csc(N2CCOCC2)n1)N/N=C/c1ccc(Cl)cc1Cl,-0.885
10,O=C(c1ccccc1)n1ccn(-c2ccccc2)c1=S,-1.09
11,CC(C)(C)c1cnnn1-c1ccc(-c2csc(N)n2)cc1,-0.0644
12,O=C(CSc1ccc(Cl)cc1)N1CCN(c2ccc(Cl)cc2[N+](=O)[O-])CC1,-0.109
13,CC(C)COn1c(=S)[nH]c2ccccc2c1=O,3.03 (active)
14,O=C1C2ON(c3ccccc3)C(c3ccncc3)C2C(=O)N1c1ccc(N2CCOCC2)cc1 (stereo not given),-0.522
15,NS(=O)(=O)c1ccc(NC(=S)NC(=O)c2ccco2)cc1,-0.0865
16,Cc1cc(C(=O)NCc2ccccc2F)cs1,-0.288
17,Cc1ccccc1C(=O)NNC(=S)Nc1cccc(C(F)(F)F)c1,-0.0547
18,CCCSc1cc(NCCOC(C)=O)c([N+](=O)[O-])c2nonc12,2.48
19,CCc1cc(-c2n[nH]c(=S)n2CC)cs1,-0.194
20,CCCC(C)NC(=O)c1ccc2[nH]c3c(c2c1)CC(C)CC3 (stereo not given),-0.815
21,O=S(=O)(c1ccccc1)n1c(C(O)c2ccccn2)cc2ccccc21 (stereo not given),0.524
22,CCOc1ccc2nc(/N=C/c3c(C)[nH]n(-c4ccc(C)cc4)c3=O)sc2c1,10.6 (active)
23,CCOC(=O)CSC1=C(C#N)C(=O)NC(c2ccc(OC)cc2)S1 (stereo not given),0.083
24,Cc1c([N+](=O)[O-])cc(C(=O)Oc2ccc(Br)cc2C(=S)N2CCCCC2)cc1[N+](=O)[O-],3.58 (active)
25,CCCCNC(=S)N/N=C1\C(=O)c2cccc3cccc1c23,3.16 (active)
26,C=CCN(C(C)=O)C1CC(=O)N(c2ccc(OCCC)cc2)C1=O (stereo not given),-0.00882
27,Nc1nc2n(n1)C(c1ccco1)CC(c1ccccc1)N2 (stereo not given),-0.0773

row,Compound,z-score
1,COC(=O)Nc1nnc(Cc2ccc(OC)cc2)s1,-0.342
2,O=C(COc1cccc(Cl)c1)NNC(=S)Nc1ccccc1,0.593
3,CC(=O)c1ccc(N2CCN(C(=S)Nc3cccc(Cl)c3)CC2)cc1,-0.152
4,O=C(Nc1ccc(F)cc1F)c1ccco1,-0.0416
5,CC(C)CC(C(=O)O)N(Cc1ccccc1)Cc1ccccc1 (stereo not given),-0.132
6,c1ccc(COc2cccc(CNn3cnnc3)c2)cc1,-0.177
7,CCCCn1c(SCC(=O)Nc2cc(C)on2)nnc1-c1cccnc1,2.11
8,CC1CCc2c(sc(N)c2C(=O)OC(C)C)C1 (stereo not given),0.201
9,CCOc1cc2[nH]c(=S)n(CCN3CCC(C)CC3)c(=O)c2cc1OCC,0.809
10,CCCCNC(=O)c1ccccc1NC(=O)CN(c1ccccc1)S(=O)(=O)N(C)C,2.11
11,CC(=O)Nc1ccc(S(=O)(=O)NNC(=O)CCC(=O)Nc2cc(C)ccc2C)cc1,-0.368
12,CCOC(=O)/C(C#N)=C/C1=C(N2CCCC2)CC(C)(C)OC1,2.75
13,Cc1ccc(Cn2nnc3c(=O)[nH]c(C4CCN(S(=O)(=O)c5cc(C)ccc5C)CC4)nc32)cc1,0.616
14,O=C(O)Cn1c(SCc2cccc3ccccc23)nc2ccccc21,1.11
15,O=C1C=C(c2ccccc2)C(=O)N1Nc1ccccc1,0.219
16,NC(=O)c1ccc(C(F)(F)F)n(Cc2ccc(Cl)cc2)c1=O,-0.45
17,COC(=O)c1c(NC(=O)c2cccs2)sc2c1CCC(C)C2 (stereo not given),-0.363
18,CN1C(=O)c2ccccc2N(C)C1c1cccs1 (stereo not given),-1.51
19,O=c1cc(C(F)(F)F)oc2c1ccc1ccccc12,-0.211
20,COc1cccc(NC(=O)COc2ccc(C)cc2)c1,4.04 (active)
21,C=C1C2(C(=O)Nc3ccc(SC(F)F)cc3)CCC(C2)C1(C)C (stereo not given),0.546
22,CC12CCC(C(=O)N(CSC(=S)N/N=C\c3ccccc3)C1=O)C2(C)C (stereo not given),16.4 (active)
23,COc1ccc(NC(=O)/C=C/C(=O)O)cc1Cl,0.0641
24,CCOC(=O)c1ccc(NC(=O)COC(=O)Cc2csc(-c3ccccc3)n2)cc1,-0.252
25,COc1cc(NC(=O)CN(C)S(=O)(=O)c2ccc3c(c2)CCC(=O)N3)cc(OC)c1,-0.176
26,CCOC(=O)c1cc(NC(=O)COc2ccc([N+](=O)[O-])cc2)cc(C(=O)OCC)c1,-0.0752
27,CC(C)C(=O)Nc1ccc(C(=O)N2CCN(C(=O)c3ccco3)CC2)cc1,0.196

row,Compound,z-score
1,O=C(CCC1COc2ccccc2O1)Nc1ccc(Cl)cn1 (stereo not given),-0.27
2,CCn1c(SCc2nc(-c3ccccc3)no2)nnc1-c1cccs1,1.84
3,NC(=O)CCn1nc(-c2ccc(Cl)cc2)c2ccccc2c1=O,-0.686
4,CC1CN(S(=O)(=O)c2ccc(C(=O)Nc3nnc(-c4ccc5c(c4)CCCC5)o3)cc2)CC(C)O1 (stereo not given),2.42
5,CCCCCNc1nc(NCCCO)c(C#N)c2c1CN(C)CC2,-0.528
6,Cc1ccc(F)cc1NC(=O)Cc1nn(C)c(=O)c2ccccc12,-0.0938
7,Cc1cc(Nc2ccccc2)nc(NCc2ccccc2)n1,2.34
8,Cc1cccc(C(=O)NC(=S)NNC(=O)c2cccs2)c1,5.42 (active)
9,S=c1[nH]nc(-c2ccc(Br)cc2)n1Cc1ccco1,2.41
10,CC(=O)Nc1ccc(S(=O)(=O)N(C)CC(=O)OCC(=O)Nc2cccnc2Cl)cc1,-0.172
11,COc1ccc(N2CCN(C(=O)c3cn(C4CCCC4)c(=O)c4c3c3ccccc3n4C)CC2)cc1,-0.454
12,Cc1ccc(S(=O)(=O)n2cnc3cc([N+](=O)[O-])ccc32)c(C)c1C,-0.143
13,Cn1nnc(NC(=O)c2ccc3ccccc3c2)n1,-1.31
14,Cn1c(C(=O)NCCCN2CCN(c3ccccc3F)CC2)cc2c(=O)[nH]c3ccccc3c21,-0.0771
15,Cc1ccc(C2CC(=O)c3cnc(NC(=O)c4ccco4)nc3C2)cc1 (stereo not given),-0.398
16,Cc1oc(-c2ccccc2)nc1CS(=O)CC(=O)O (stereo not given),2.52
17,COc1cccc(NC(=O)CCSc2ccc3ccccc3n2)c1,-0.0656
18,O=C(Nc1nnc(-c2ccccn2)o1)c1cccc(Br)c1,0.334
19,CC(NC(=S)Nc1ccccc1OC(F)F)C(C)(C)C (stereo not given),-0.263
20,CCOC(=O)C(NC(=O)CC)(Nc1nc2c(s1)CCCC2)C(F)(F)F (stereo not given),-0.0129
21,Cn1c(C(=O)NCCCN2CCc3ccccc3C2)cc2c(=O)n(C)c3ccccc3c21,0.807
22,CC(NC(=O)NC1CCCCC1)C(c1cccs1)N1CCN(Cc2ccccc2)CC1 (stereo not given),-1.18
23,Cn1c(NC(=O)c2cccs2)c(-c2cccs2)c(=O)c2ccccc21,0.899
24,CCC(=O)NCc1cc(-c2nn(C)c(=O)c3ccccc23)ccc1C,-0.415
25,COc1ccc(C(C)N2CC34C=CC(O3)C(C(=O)OCC(C)C)C4C2=O)cc1 (stereo not given),5.16 (active)
26,COc1ccccc1/C=N/NC(=O)CC(=O)NCc1cccnc1,-0.2
27,O=C(COC(=O)c1ccccc1NC(=O)c1ccccc1)c1ccc([N+](=O)[O-])cc1,-0.202

row,Compound,z-score
1,COc1ccc(C)cc1NC(=O)Nc1ccc(Br)cn1,0.233
2,Cc1ccc2cc(CN(Cc3ccco3)C(=O)c3ccccc3)c(=O)[nH]c2c1C,-0.385
3,COC(=O)CSC1=C(C#N)C(c2sccc2C)CC(=O)N1 (stereo not given),0.174
4,COc1ccc(CC(=O)O/N=C(\N)Cc2cccc3ccccc23)cc1OC,-0.317
5,CCOc1ccc(Nc2ncnc3c2cnn3Cc2ccccc2)cc1,2.26
6,CN(C)c1ccnc(-n2cccc2/C=N/OCc2cccc(F)c2)c1C#N,-0.0405
7,CCc1ccc(N2C(=O)C(Cl)=C(N3CCOCC3)C2=O)cc1,-0.428
8,CCOC(=O)c1c(C)[nH]c(C(=O)COC(=O)/C=C/c2ccc3c(c2)OCO3)c1C,0.00271
9,Cc1ccc(S(=O)(=O)/N=C(/NC(=S)Nc2ccccc2)c2ccccc2)cc1,0.34
10,COc1cc(/C=N/NC(=O)c2cc3ccccc3cc2O)ccc1OCCN1CCCCC1,-0.0725
11,Cc1[nH]n(-c2ccccc2)c(=O)c1-c1cccc(Cl)c1,0.257
12,Cc1ccc(NC(=O)N2C(=O)C3(OCCO3)c3ccccc32)cc1,-0.237
13,O=C1N=C(N2CCN(c3cccc4ccccc34)CC2)S/C1=C/c1cccs1,-0.0125
14,Cn1c(NC(=O)COc2ccccc2)cc(=O)n(C)c1=O,0.597
15,CC1(C)CC(=O)C2=C(C1)OC1=C(C(=O)CC(C)(C)C1)C2(C)C,-0.182
16,COc1ccc(-c2nsc(SCC(=O)Nc3ccc4c(c3)OCO4)n2)cc1,-0.142
17,CNC(=S)N/N=C/c1ccc2c(c1)OCCO2,0.205
18,CCN(CC)CCCN1C(=O)c2oc3ccccc3c(=O)c2C1c1cc(OC)ccc1OC (stereo not given),0.517
19,O=c1[nH]c2ccccc2n1C1CCCCC1,-1.04
20,COc1ccc2cc(C(=O)OC(C)C)sc(=O)c2c1OC,-0.229
21,O=C(N/N=C/c1ccc(Sc2ccccn2)o1)c1cc2ccccc2cc1O,6.43 (active)
22,O=C(CSc1cn(Cc2ccccc2)c2ccccc12)Nc1nccs1,-0.121
23,C=C(Br)Cn1c(CC(C)C)nc2ccccc21,-0.262
24,O=c1c2ccccc2nc(CSc2ncnc3nc[nH]c23)n1-c1cccc(C(F)(F)F)c1,-0.256

# Source: PubChem BioAssay AID488969 (Vanderbilt High Throughput Screening Facility, 2010)
